The entries come from a sample that favours hits as a whole.
HIV RNase H inh-1: blocks HIV-1 RNase H cleavage of RNA/DNA duplex; hit rate 1.9% among 65,000; AID 565; inhibition, % at 10 µM; P04585; RT-RNase H RNA/DNA duplex cleavage, fluorescence; in the data active = inhibition above about 50%
HIV RNase H inh-2: confirmation of HIV-1 reverse transcriptase RNase H inhibitors; shares compounds with HIV RNase H inh-1; Recombinant RT RNase H, fluorescent RNA/DNA duplex cleavage; inhibition, % at 10 µM; hit rate 39% among 1,000; AID 651; in the data active = inhibition above about 48%
Active calls of the source: *; ? = inconclusive.

SMILES	HIV RNase H inh-1	others
Cn1cc(S(=O)(=O)Nc2ccc(Br)cc2F)c(=O)n(C)c1=O	-8
CCCc1cc(=O)[nH]c(SCC(=O)NC(=O)c2ccccc2)n1	0
COC(=O)c1ccccc1NS(=O)(=O)c1ccc(O)c(C(=O)O)c1	-25
Clc1ccccc1-c1nn2c(-c3ccncc3)nnc2s1	87*	HIV RNase H inh-2=57*
COCCCNC(=O)C(F)(F)C(F)(F)C(=O)NCCCOC	-6
COCCCn1cnc2c(c1=O)c1nc3ccccc3nc1n2CCc1ccccc1	-2
COc1ccc(CNC2CC(=O)N(C)C2=O)cc1 (stereo not given)	3
CO/N=C(\C(=O)N[C@@H]1C(=O)N2C(C(=O)O)=C(COC(N)=O)CS[C@H]12)c1ccco1	13
O=C(O)c1cc(-c2ccco2)nc2ccccc12	81*	HIV RNase H inh-2=31
O=S(=O)(c1ccccc1F)N(Cc1ccco1)Cc1nnc(-c2ccccc2Br)o1	1
O=C1C2C(C(=O)N1c1ccncc1)C1C=CC2C12CC2 (stereo not given)	74*	HIV RNase H inh-2=29
Cc1ccc(-n2c(SCC(=O)NCC3CCCO3)nnc2-c2ccoc2C)cc1 (stereo not given)	84*	HIV RNase H inh-2=34
O=C(O)c1cc(S(=O)(=O)Nc2ccc3oc(=O)sc3c2)ccc1O	82*	HIV RNase H inh-2=64*
CS(=O)(=O)N(CC(=O)N1CCCC1)c1cccc(Cl)c1	-18
N#CCCN(Cc1cccnc1)C(=O)Nc1cccc(Cl)c1	0
Cc1nnc(NC(=O)CCCCCN2C(=O)C3C4C=CC(C4)C3C2=O)s1 (stereo not given)	3
COC(=O)C1=C(C)NC(=O)C1(NC(=O)CN1CCCC1=O)C(F)(F)F (stereo not given)	6
COc1ccc(Br)cc1C1CC(=O)N2CN(Cc3ccccc3)CSC2=C1C#N (stereo not given)	31
CC(C)Cn1c(=O)c(C(=O)Nc2cnccn2)c(O)c2ccccc21	-12
O=C(NCc1ccc2c(c1)OCO2)c1c(O)c2cccc3c2n(c1=O)CCC3	72*	HIV RNase H inh-2=10
CC1Oc2ccccc2N(CC(=O)NCCc2ccccc2)C1=O (stereo not given)	3
CC1=C(C)C(=O)N(c2ccc(C(=O)O)cc2)C1=O	-4
Cc1ccc(Cn2c(=O)n(Cc3ccco3)c(=O)c3ccccc32)cc1	-1
Nc1sc2c(c1C(=O)NC1CCS(=O)(=O)C1)CCC2 (stereo not given)	66*	HIV RNase H inh-2=74*
CCC(=O)c1cc(F)c(N2CCN(C(=O)Cc3ccccc3)CC2)cc1C	-18
SMILES	HIV RNase H inh-1	others
CC(C)CC(OC(=O)c1ccco1)C(=O)NC1CCCCC1 (stereo not given)	-24
COc1ccc(OC)c(NC(=O)CSc2nnc(CNc3ccc(C)cc3C)o2)c1	-13
O=C(Nc1cnn(Cc2ccc(F)cc2)c1)c1cc2nc(-c3ccco3)cc(C(F)(F)F)n2n1	59*	HIV RNase H inh-2=26
Nc1nnc(-c2ccc(F)cc2)s1	17
CCCCn1c(NC(C)CC)nc2c1c(=O)[nH]c(=O)n2C (stereo not given)	6
O=C(CCSCCC(=O)NCc1ccco1)NCc1ccco1	77*	HIV RNase H inh-2=47*
CCSc1nnc(NC(=O)C2Cc3ccccc3CN2C(=O)c2ccco2)s1 (stereo not given)	53*	HIV RNase H inh-2=?
C/C=C/Cn1c(SCc2ccc(Cl)cc2)nc2c1c(=O)[nH]c(=O)n2C	45
COC(=O)CSC1=C(C#N)C(c2ccccc2)CC(=O)N1 (stereo not given)	-3
COC(=O)Nc1nnc(-c2ccccc2Cl)s1	-6
CCCC(=O)Nc1sc2c(c1C#N)CCCC2	6
O=C(NCCCc1ccccc1)c1cnc2n(c1=O)CCS2	72*	HIV RNase H inh-2=32
Cn1c(=O)c2cn(Cc3ccc(Cl)cc3)cc2n(C)c1=O	-16
CCC(C)COC(=O)c1ccc(C(=O)O)cc1 (stereo not given)	-5
O=C(NCC(c1ccc(F)cc1)N1CCOCC1)c1ccc(Br)o1 (stereo not given)	-5
Cc1cc(C)c(S(=O)(=O)N2CCN(C)CC2)c(C)c1	-4
COc1cccc(CN(Cc2cccnc2)S(=O)(=O)c2ccc(-n3cnnn3)c(C)c2)c1OC	-13
COCCSc1ccccc1C(=O)Nc1cc(C)on1	80*	HIV RNase H inh-2=63*
CCCCOCCCn1c(-c2ccco2)nc2nc3ccccc3nc21	17
CN(C(=O)COC(=O)COc1ccccc1F)C1CCS(=O)(=O)C1 (stereo not given)	0
COc1ccccc1Nc1nc(N)nc(CN2CCc3ccccc3C2)n1	-16
CC(=O)Nc1ccc2nc(-c3cccs3)[nH]c2c1	-1
O=CN1CCN(C(C(=O)NC2CCCC2)c2ccc(Cl)cc2)CC1 (stereo not given)	-5
CCOC(=O)c1[nH]c2ccc(OC)cc2c1NC(=O)CN1CCC2(CC1)OCCO2	74*	HIV RNase H inh-2=33
O=c1ccc2cc3c([nH]c4ccc(Br)cc43)oc-2c1O	88*	HIV RNase H inh-2=58*
SMILES	HIV RNase H inh-1	others
CCn1c(SCC(=O)Nc2ccc(NC(=O)c3ccco3)c(OC)c2)nc2ccccc2c1=O	21
Cc1ccc(OC(=O)c2cccc(C(=O)Oc3ccc(C)cn3)n2)nc1	2
COc1ccc(CCNC(=O)C2CCN(S(=O)(=O)N3CC(C)CC(C)C3)CC2)cc1OC (stereo not given)	-5
O=C(Nc1ccc(N2CCCC2)c(Cl)c1)c1ccco1	-1
COCCn1c(Sc2ccc(C)cc2)nc2c1c(=O)[nH]c(=O)n2C	-12
COCCn1cc(C(=O)N2CCC(C)CC2)c2c3ccccc3n(C)c2c1=O	-3
Cc1sc2c(=O)n3c(nc2c1C(=O)NCCCN1CCOCC1)CCCCC3	-6
Cn1c(=O)[nH]c(=O)c2c1nc(N1CCCC1)n2CC(O)COc1ccccc1 (stereo not given)	-8
CN=C(Nc1cc(C)nn1CCC#N)c1ccc(F)cc1	0
CCCSc1nnc2nc(C)cc(C)n12	-11
c1ccc(CCc2nn3c(Cc4ccccc4)nnc3s2)cc1	90*	HIV RNase H inh-2=20
Cc1cc(C(=O)Nc2sc(C)c(C)c2C#N)c(C)o1	6
COc1c(F)c(F)c(C(=O)Nc2ccc(NC(=O)c3ccco3)cc2)c(F)c1F	7
Cc1[nH]c2ccccc2c1C(=O)CSc1nc2cc(S(=O)(=O)N3CCCCC3)ccc2o1	36
CCOC(=O)c1ccc(NC(=O)CSc2nnc(CNc3ccc(OC)cc3)n2C)cc1	9
CCOC(=O)c1cc(-c2nnc(-c3ccc(Cl)cc3)o2)c(C)nc1C	10
Cc1ccc(Cn2c(N3CCCCCC3)nc3c2c(=O)[nH]c(=O)n3C)cc1	-19
O=C(CSCC(=O)NCc1ccco1)NCc1ccco1	-11
c1ccc(-n2c(-c3ccco3)nnc2N2CCOCC2)cc1	-7
CCOC(=O)c1c(N)sc(C(=O)N2CCCC(C(N)=O)C2)c1C (stereo not given)	-9
COC(=O)C1CCN(C(=O)C2CCCCC2)CC1	-5
O=C(CSc1nnc(Nc2ccccc2F)s1)NCc1ccco1	33
O=C(CN1CCCC1=O)NC1(C(F)(F)F)NC(=O)N(Cc2ccccc2)C1=O (stereo not given)	1
Cc1sc2nc(SCC(=O)NCc3ccco3)n(C)c(=O)c2c1C	-7
Cc1ccc2c(c1)[nH]c1c(=O)n(CCN3CCCCC3)cnc12	-17
O=C(O)C1CSCN1S(=O)(=O)c1cccc2nsnc12 (stereo not given)	62*	HIV RNase H inh-2=-3
COc1cccc(C2/C(=C(\O)c3c(C)nc4c(C)cccn34)C(=O)C(=O)N2CCCN(C)C)c1 (stereo not given)	-6

Screening data as filed in PubChem.
